An excerpt weighted towards active compounds, which were near 3.5% of everything screened.
FBA Mtb inh – inhibits M. tuberculosis FBA enzyme | purified M. tuberculosis FBA, fluorescence read-out | P9WQA3 | 2.3% of 360,000 active | inhibition, % at 1 µM;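 also: 0% = vehicle and 100% = reference inhibitor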
UGM FP inh – blocks M. tuberculosis UGM enzyme | P9WIQ1 | purified UGM, fluorescence polarization probe displacement | inhibition, % at 10 µM | 0.06% of 320,000 active; in the data active = inhibition above about 10%, passing the limit was not always enough
Rv3671c protease – inhibits the M. tuberculosis serine protease Rv3671c | 0.048% of 320,000 active | inhibition, % at 5.96 µM | P9WHR9 | AID 2606; in the data active = inhibition above about 38%;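 also: extracellular domain of Rv3671c used as enzyme; 0% = enzyme with DMSO and 100% = no enzyme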
Target sequence (P9WHR9 whole entry, looked up, the tested form may be a part): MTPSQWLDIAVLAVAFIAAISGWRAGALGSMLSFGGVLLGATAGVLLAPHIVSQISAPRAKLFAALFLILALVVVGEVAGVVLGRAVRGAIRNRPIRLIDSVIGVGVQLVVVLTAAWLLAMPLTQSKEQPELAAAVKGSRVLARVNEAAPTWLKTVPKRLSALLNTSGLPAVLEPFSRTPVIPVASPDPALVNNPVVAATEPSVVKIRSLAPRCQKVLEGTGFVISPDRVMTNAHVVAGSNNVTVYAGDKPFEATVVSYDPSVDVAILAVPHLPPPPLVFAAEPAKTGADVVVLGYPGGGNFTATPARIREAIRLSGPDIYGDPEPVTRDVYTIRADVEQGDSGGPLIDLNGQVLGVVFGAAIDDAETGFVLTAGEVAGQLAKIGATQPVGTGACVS
GDH-TPI counter-1 – GDH-TPI coupled enzyme inhibition counter-screen. GDH-TPI coupled enzyme counterscreen, NADH absorbance. inhibition, % at 4.8 µM. 1.2% of 360,000 active; in the data active = inhibition above about 30%;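 also: 0% = DMSO wells and 100% = wells lacking the enzyme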
Mtb FBA confirm – Mtb FBA inhibition, confirmed | 78% of 5,600 active | shares compounds with FBA Mtb inh | inhibition, % at 1 µM | purified M. tuberculosis FBA, fluorescence read-out | AID 651616;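 also: 0% = vehicle wells and 100% = reference inhibitor wells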
GDH-TPI counter-2 – counter-screen for M. tuberculosis FBA inhibitors: GDH-TPI coupled enzyme inhibition. shares compounds with FBA Mtb inh. GDH-TPI coupled enzyme counterscreen, fluorescence. inhibition, % at 1 µM. 81% of 5,600 active. AID 652141; in the data active = inhibition above about 10%
An asterisk follows results filed as active; . = no result given; + = active, no number. Rule as the data show it, unless noted: active = inhibition above about 27%; inactive = the rest.

SMILES | FBA Mtb inh | UGM FP inh | Rv3671c protease | GDH-TPI counter-1 | Mtb FBA confirm | GDH-TPI counter-2
CCC(=O)Nc1nnc(Cc2ccccc2)s1 | -0.2 | 1.8 | 1.8 | -9.2 | . | .
COc1cc(C[C@@H](CO)[C@H](CO)Cc2ccc(O)c(OC)c2)ccc1O | . | -1.4 | 0.4 | . | . | .
CN1C(=O)C(=Cc2ccccc2OCc2ccc(Cl)cc2)C(=O)N(C)C1=O | -1.6 | 1.2 | -4.8 | 0.0 | . | .
Nc1nnc(-c2ccncc2)s1 | 52.3* | 0.5 | -6.7 | 8.7 | 4.7 | -1.0
CCCCc1cc(=O)oc2cc(C)cc(OCC(=O)NCC3CCC(C(=O)O)CC3)c12 (configuration not stated) | 67.0* | 4.5 | 5.8 | 2.1 | -0.5 | -1.6
CCOc1ccc(NC(=O)c2cccc(-n3cccc3)c2)cc1S(=O)(=O)N1CCOCC1 | -1.0 | 0.2 | -10.4 | 0.0 | . | .
COc1ccc2c(C)cc3n[nH]c(=S)n3c2c1 | 37.4* | 0.9 | -0.9 | 27.7 | 32.9* | 21.5*
COc1ccc2c(c1)C1(Nc3ccccc3-c3nc4ccccc4n31)C(=O)N2 (configuration not stated) | -0.1 | -6.9 | -3.1 | 8.1 | . | .
O=C(/C=C/c1ccccc1)NC(=S)NNC(=O)Cc1cccs1 | 5.5 | 2.1 | 0.8 | 7.5 | . | .
COCc1cc(C)nc2sc(C(=O)OC(C)C)c(N)c12 | 40.6* | 1.7 | 4.2 | 19.4 | + | 174.8*
COCCCNC(=O)C[C@H]1C[C@H](C(=O)N2CCOCC2)[C@@]2(C)c3[nH]c4cc(-c5ccco5)ccc4c3CCN2C1=O | 33.2* | . | . | 0.5 | 15.1 | 11.4*
C=CCOc1ccc(-c2n[nH]c(=S)o2)cc1 | 35.1* | 3.7 | 3.0 | 3.7 | 87.1* | 76.2*
COc1cc(/C=C/C(=O)OCC(=O)N2CCCCCC2)cc(OC)c1OC | 11.2 | . | . | 13.4 | . | .
Cc1cccn2c(=O)c3cc(S(=O)(=O)c4ccccc4)c(=N)n(CC4CCCO4)c3nc12 (configuration not stated) | . | -0.1 | 2.4 | . | . | .
Fc1ccc2nc(Nc3nc4c(F)cc(F)cc4s3)sc2c1 | 8.2 | -0.7 | -10.7 | 4.6 | . | .
CC(=O)c1cccc(CN2CCC(CO)(CCOc3ccccc3)CC2)c1 | 0.3 | 2.7 | -2.2 | -1.4 | . | .
O=C(NCCOC(=O)c1ccccc1)c1ccccc1 | -0.4 | 0.8 | 1.4 | -1.8 | . | .
CCOC(=O)c1cnc2cc3c(cn2c1=O)CCCC3 | 93.8* | -0.4 | -0.6 | 12.4 | + | +
O=C(NCc1cccnc1)c1ccccc1CCc1ccccc1 | 4.8 | 0.0 | -4.2 | 11.7 | . | .
CC1CCC(C(C)C)C2=C1C(C#N)(C#N)C(C#N)(C#N)C(c1ccccc1)N2 (configuration not stated) | 8.4 | 1.5 | 5.1 | 8.6 | . | .
Cc1cc(C)nc(/N=C(\NC(=O)C(C)(C)C)Nc2ccccc2)n1 | -1.4 | 3.3 | -0.3 | -11.5 | . | .
COc1cccc(C=Nc2ccccc2C(=O)Nc2ccccc2)c1O | 29.5* | 0.0 | 1.8 | 3.0 | 129.2* | 107.0*
Cc1c(OCC(=O)N[C@H](C(=O)O)c2ccccc2)ccc2c3c(c(=O)oc12)CCCC3 | 30.7* | 3.3 | -3.8 | 10.8 | 6.5 | -3.9
CC1=CC(c2ccccc2)n2nc(NC(=O)CCCC(=O)O)nc2N1 (configuration not stated) | 61.7* | -0.7 | -3.9 | -5.2 | 83.0* | 72.8*
Cn1c(NCCCO)nc2c(c1=O)C1(CCCCC1)Cc1ccccc1-2 | 65.5* | -2.0 | -0.8 | 15.2 | 121.9* | 84.6*
SMILES | FBA Mtb inh | UGM FP inh | Rv3671c protease | GDH-TPI counter-1 | Mtb FBA confirm | GDH-TPI counter-2
CC(C)CNC(=O)c1cc2nc(C3CC3)cc(C(F)(F)F)n2n1 | 79.0* | 0.9 | -5.9 | 12.7 | 62.0* | 60.7*
CCN(CC(=O)Nc1ccc(N2CCOCC2)cc1)C(=O)Cc1ccccc1 | -0.5 | 3.7 | 4.1 | -0.4 | . | .
CCCCCCC(=O)N=Nc1c(O)[nH]c2ccc([N+](=O)[O-])cc12 | 3.4 | 2.5 | -4.8 | 2.1 | . | .
c1ccc(-c2cnc(-c3cccnc3)o2)cc1 | 92.7* | 0.0 | -1.5 | 5.1 | 191.7* | 155.1*
C/C=C(/C)C(=O)O[C@@H]1[C@H](OC(C)=O)c2c(ccc3ccc(=O)oc23)OC1(C)C | 31.6* | 1.0 | -3.4 | 31.8* | 114.8* | 87.5*
COC(=O)CSc1ncnc2c(C)csc12 | 0.3 | 0.2 | -7.3 | 3.8 | . | .
CCOC(=O)c1oc2nc(C)c3c(c2c1N)CC(C)(C)OC3 | 34.0* | 3.7 | -4.4 | 0.6 | 100.4* | 75.2*
CCOc1cc(C(=O)OCC(=O)Nc2cccc(S(=O)(=O)NC3=NCCCCC3)c2)cc(OCC)c1OCC | -0.1 | 2.3 | -8.9 | 4.9 | . | .
COc1cccc(C(c2nnnn2C2CCCC2)N2CCN(C/C=C/c3ccccc3)CC2)c1OC (configuration not stated) | 1.9 | . | . | . | . | .
